Source: PubChem BioAssay (NCATS)
Several values for one entry are separate records, joined by “and”; a condition that tells them apart may be missing. Equal values may be shown once. Results filed as inconclusive are left out. Where a call stands in place of a potency, no number is given. The source holds several records for some structures; these can differ, active in one and inactive in another. Activity calls are given as the source filed them. The call rests on the fitted dose curve; in most records, active means well fitted curve in the direction sought with a large enough effect; inconclusive means small, poorly fitted or top-dose-only effect, or another doubt; inactive means no such curve, though single readings can be large; an effect the other way counts as inactive or inconclusive.

What was measured:
[1] = Primary qHTS for inhibitors of nuclear receptor binding SET domain protein 2 (NSD2) in an isogenic RCH-ACV NSD2 p.E1099K mutant (9B) (AID 1645876)
[2] = Primary qHTS for inhibitors of nuclear receptor binding SET domain protein 2 (NSD2) in an RCH-ACV wild type WT cells (2C) (AID 1645877)
Further: nearly all actives have a fitted effect of over 70% in size.
Potency means the concentration at half of the fitted maximal effect.

Structure (SMILES): COC(=O)/C=C\C(=O)OC
- Potency [1]: inactive
- Potency [2]: inactive

Structure (SMILES): Cc1cc(OCCOCC[N+](C)(C)Cc2ccccc2)ccc1C(C)(C)CC(C)(C)C
- Potency [1]: 1190 nM (active)
- Potency [2]: 1.19 µM (active)

Structure (SMILES): CCOC(=O)C(=O)c1csc(NC=O)n1
- Potency [1]: inactive
- Potency [2]: inactive

Structure (SMILES): CN(C)CCN(Cc1ccsc1)c1ccccn1
- Potency [1]: inactive
- Potency [2]: inactive

Structure (SMILES): CC1(C)S[C@@H]2[C@H](NC(=O)C(c3ccccc3)S(=O)(=O)O)C(=O)N2[C@H]1C(=O)O (stereo partly drawn)
- Potency [1]: inactive
- Potency [2]: inactive

Structure (SMILES): C[C@H]1NCc2cc(-c3ccc4c(=O)c(C(=O)O)cn(C5CC5)c4c3OC(F)F)ccc21
- Potency [1]: inactive
- Potency [2]: inactive

Structure (SMILES): COc1cc(C(=O)OC(COCCC(C)C)CN2CCOCC2)cc(OC)c1OC (stereo not drawn)
- Potency [1]: inactive
- Potency [2]: inactive

Structure (SMILES): COC(=O)/C=C(/C)N
- Potency [1]: inactive
- Potency [2]: inactive

Structure (SMILES): CC(=O)N(CC(=O)N(C)C)c1ccccc1
- Potency [1]: inactive
- Potency [2]: inactive

Structure (SMILES): C=CCOc1cc(Cl)ccc1C(=O)NCCN(CC)CC
- Potency [1]: inactive
- Potency [2]: inactive

Structure (SMILES): O=P(O)(O)OCC(O)CO (stereo not drawn)
- Potency [1]: inactive
- Potency [2]: inactive

Structure (SMILES): CCCCCCCCCCCCCCCC[N+](C)(C)Cc1ccccc1
- Potency [1]: 750 nM (active)
- Potency [2]: 0.668 µM (active)

Structure (SMILES): OCc1c[nH]c2ccccc12
- Potency [1]: 24300 nM (active)
- Potency [2]: 24.3 µM (active)

Structure (SMILES): N#Cc1cc(NC(=O)C(=O)O)c(Cl)c(NC(=O)C(=O)O)c1
- Potency [1]: inactive
- Potency [2]: inactive

Structure (SMILES): OCCCc1ccccc1
- Potency [1]: inactive
- Potency [2]: inactive

Structure (SMILES): COc1ccc(/C(C)=C/C(=O)O)c(OC)c1
- Potency [1]: inactive
- Potency [2]: inactive

Structure (SMILES): CNC(=O)c1c(I)c(NC(C)=O)c(I)c(C(=O)O)c1I
- Potency [1]: inactive
- Potency [2]: inactive

Structure (SMILES): C[C@H]1C[C@@H]2[C@H]([C@@H](O)C[C@@]3(C)[C@H]2CC[C@]3(O)C(=O)CO)[C@@]2(C)C=CC(=O)C=C12
- Potency [1]: inactive
- Potency [2]: 26.6 nM (active) and 74.2 nM (active)

Structure (SMILES): Cc1ccccc1N1CCN(CCc2nnc3n2CCCC3)CC1
- Potency [1]: inactive
- Potency [2]: inactive

Structure (SMILES): CN1N=C(C(N)=O)CCC1=O
- Potency [1]: inactive
- Potency [2]: inactive

Structure (SMILES): O=C(O)CCCC[C@@H]1SC[C@@H]2NC(=O)N[C@@H]21
- Potency [1]: inactive
- Potency [2]: inactive

Structure (SMILES): COCCOCC(OC)OC
- Potency [1]: inactive
- Potency [2]: inactive

Structure (SMILES): CN1C(=O)c2ccccc2C1=O
- Potency [1]: inactive
- Potency [2]: inactive

Structure (SMILES): Cc1sccc1Br
- Potency [1]: inactive
- Potency [2]: inactive

Structure (SMILES): CCCc1c2oc(C(=O)O)cc(=O)c2cc2c(=O)cc(C(=O)O)n(CC)c12
- Potency [1]: inactive
- Potency [2]: inactive

Structure (SMILES): CCN(CC)CC(=O)Oc1ccc(NC(C)=O)cc1
- Potency [1]: inactive
- Potency [2]: inactive

Structure (SMILES): CC(=O)O[C@H]1CC[C@@]2(C)C(=CC[C@@H]3[C@@H]2CC[C@]2(C)C(C(C)=O)=CC[C@@H]32)C1
- Potency [1]: inactive
- Potency [2]: inactive

Structure (SMILES): CCCCCCCCCCCCCC[N+](C)(C)C
- Potency [1]: 237 nM (active)
- Potency [2]: 0.266 µM (active)

Structure (SMILES): O=[N+]([O-])c1ccc(-c2nc(-c3ccc(F)cc3)c(-c3ccncc3)[nH]2)cc1
- Potency [1]: inactive and 18.4 µM (active)
- Potency [2]: inactive and 23.1 µM (active)
